Source: PubChem BioAssay (NCI)
The panel holds about 83,000 compounds, 20% with a hit somewhere; the sample as a whole holds those more often.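 Note: values are percent growth. 100 is the growth of untreated cells, values between 100 and 0 indicate rising inhibition; between -100 and 0 indicates cell death.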 A number with no mark means an inactive call. The source made the active and inactive calls. Rule for the calls: active = growth percent below 10; inactive = the rest.

Key:
Assay in all cases: NCI-60 one-dose screen, 48 h (100 = growth as untreated, 0 = no growth, -100 = all killed)
Conditions in all cases: 10 µM unless noted
NCI-H23 lung = tested on: NCI-H23 lung
NCI-H322M lung = tested on: NCI-H322M lung
HOP-62 NSCLC = tested on: HOP-62 NSCLC
NCI-H460 lung = tested on: NCI-H460 lung
HOP-92 NSCLC = tested on: HOP-92 NSCLC
NCI-H522 lung = tested on: NCI-H522 lung
A549/ATCC NSCLC = tested on: A549/ATCC NSCLC
786-0 renal = tested on: 786-0 renal
COLO 205 colon = tested on: COLO 205 colon
DU-145 prostate = tested on: DU-145 prostate
K-562 leukemia = tested on: K-562 leukemia
MALME-3M melanoma = tested on: MALME-3M melanoma
MDA-MB-231 breast = tested on: MDA-MB-231 breast
RXF 393 renal = tested on: RXF 393 renal
SF-268 CNS = tested on: SF-268 CNS
SF-295 CNS = tested on: SF-295 CNS
SF-539 CNS = tested on: SF-539 CNS
UACC-257 melanoma = tested on: UACC-257 melanoma
M14 melanoma = tested on: M14 melanoma
HCT-15 colon = tested on: HCT-15 colon

SMILES	growth (NCI-H23 lung) [%]	growth (NCI-H322M lung) [%]	growth (HOP-62 NSCLC) [%]	growth (NCI-H460 lung)	growth (HOP-92 NSCLC) [%]	growth (NCI-H522 lung)	growth (A549/ATCC NSCLC) [%]	growth (786-0 renal) [%]	growth (COLO 205 colon)	growth (DU-145 prostate)	growth (K-562 leukemia)	growth (MALME-3M melanoma)	growth (MDA-MB-231 breast) [%]	growth (RXF 393 renal) [%]	growth (SF-268 CNS) [%]	growth (SF-295 CNS)	growth (SF-539 CNS)	growth (UACC-257 melanoma) [%]	growth (M14 melanoma)	growth (HCT-15 colon)
CC1=NCC2NC(=O)NC(C)=C12 (configuration not stated)	103	94.7	97.9	101%	87.7	96.5%	105	96.9	108%	104%	110%	96%	95	101	96.1	103%	95.8%	105	98.5%	103%
CC(C)Cn1c2c(c(=S)[nH]c1=O)CCC2	104	103	102	105%	113	96.1%	103	104	117%	111%	103%	103%	101	109	98.6	107%	97.4%	109	105%	105%
O=C(Nc1nc2c(s1)CCc1c-2c(Br)n(Cc2ccccc2)c1Br)c1ccccc1	79.9	58.9	32.8	40.8%	31.2	61.9%	67.2	56.7	72.7%	74.5%	56.8%	-16.2% (active)	36.6	36.6	60.7	62.5%	18.1%	64.9		81.6%
CCN1C(=O)N(CC)C2C1NC(=S)N2/N=C/C=C/c1ccccc1OC (configuration not stated)	24.3	43.9	44.4	5.86% (active)	18.4	4.46% (active)	22.5	20.2	-46.2% (active)	9.85% (active)	9.29% (active)	55.1%	13.3	35.3	26.7	11.1%	-8.21% (active)	71.9	7.43% (active)	9.07% (active)
Clc1ccc(-c2nnc(COc3ccc(C4=NNC(c5ccco5)C4)cc3)o2)cc1 (configuration not stated)	61.5	36.6	105	82.7%	76.8	86.7%	45.6	89.5	105%	94.8%	80.7%	109%	82.7	91.7	93.9		95.6%	96.1	88%	58.8%
COc1cc(-c2c3c(c(Br)n2Cc2ccccc2)-c2nc(N)sc2CC3)cc(OC)c1OC	98.2	77.7	88.5	94%	76.4	38.4%	82.9	86	108%	108%	47.7%	81%	68.6	90.5	88.2		98.1%	93.6	90.3%	85%
CCOc1cc2c(cc1OCC)C(c1cc(C)c(O)c(C)c1)NCC2 (configuration not stated)	100	92.2	107	100%	88.5	91%	95.5	94.3	106%	111%	78.6%	99.1%	95.7	99.4	103	93.1%	109%	94.3	98.5%	91.2%
CC(=Nc1ccccc1)C1=C(O)C(Cc2ccc(F)cc2)NC1=O (configuration not stated)	30.7	37.5	42.7	13.4%	72.4	-9.06% (active)	35.9	48.2	-52.1% (active)	8.32% (active)	12.3%	24.2%	69.7	15.2	54.9	8.24% (active)	18.7%	38.8	12.8%	23.3%
